This note sets out measurements from PubChem BioAssay.

Activity calls are given as the source filed them.

The target in one assay is Albumin (Bos taurus) (UniProt P02769). Kind of assay: compounds binding labelled BSA control protein – biochemical, small-molecule microarray, Alexa647 label, 635/667 nm fluorescence, artefact control for SMM control protein annotation, profiling panel (AID 1118).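 Further: score merges 667 nm emission intensity and signal-to-noise per printed compound spot.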 To be noted: BSA-A647 binding, fluorescence 635 nm, higher = more signal.
A short description of assay [1]: probe aXIP binding to arrayed compounds – biochemical, NeuroSMM set, 635/667 nm fluorescence, primary screen (AID 1119).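 Further: probe is the protein aXip251-270 applied at 1 µg/mL to compound-printed slides; binding of probe to printed compounds measured as 667 nm fluorescence plus signal to noise.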 The conditions noted are these: small-molecule microarray, higher = more signal, called active from +8 up or from −8 down.
A short description of assay [2]: probe aNOTCH3 binding on compound microarray – biochemical, small-molecule microarray, 635/667 nm fluorescence, primary screen (AID 1120).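 Further: probe is a biotin-tagged antibody raised against NOTCH3 rather than NOTCH3 protein; score merges spot fluorescence near 667 nm with spot signal to noise.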 The conditions noted are these: higher = more signal.
Assay [3] is described as follows: probe aNOTCH2 binding on compound microarray – biochemical, small-molecule microarray, 635/667 nm fluorescence, primary screen (AID 1121).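 Further: score merges feature fluorescence read at 667 nm with its signal to noise.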 The conditions noted are these: higher = more signal.
Assay [4] has as its target Carbonic anhydrase 2 (Homo sapiens) (UniProt P00918). Put plainly: compounds binding carbonic anhydrase 2 – biochemical, small-molecule microarray, Alexa647-labelled CAII, profiling panel (AID 1122). The conditions noted are these: CAII-A647 binding fluorescence, higher = more signal.
Assay [5] is described as follows: COS7 lysate on small-molecule microarray, probe aHis, 635 nm (AID 1123).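 Further: z-score combines 667nm fluorescence intensity with signal-to-noise per printed compound spot.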 To be noted: COS7 cell lysate, fluorescence, higher = more signal.
The nature of assay [6]: probe aLAP1 signal on lysate-treated microarray – cell lysate, small-molecule microarray, COS7 lysate, primary screen (AID 1124).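 Further: lysate comes from COS7 cells expressing LAP1 and is applied at 0.3 µg/mL; score merges spot fluorescence near 667 nm with signal-to-noise over triplicate slides.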 The conditions noted are these: probe aLAP1, fluorescence, higher = more signal.
For a further assay, the system named is Sam68 (KHDRBS1). Put plainly: compounds binding KHDRBS1 protein – biochemical, small-molecule microarray, 635 nm fluorescence, primary screen (AID 1125).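 Further: score merges 667 nm channel intensity with signal to noise over triplicate slides.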 The conditions noted are these: higher = more signal.
Assay [7] relates to Chordin-like protein 2 (CHRDL2). Put plainly: compounds binding chordin-like 2 – biochemical, small-molecule microarray, 635 nm fluorescence, primary screen (AID 1126).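 Further: printed compound slides probed with Chrdl2 protein at 4 µg/mL for 1 h at 4 C; score merges 667 nm emission intensity with signal to noise over three replicate slides.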 The conditions noted are these: fluorescence 635 nm, higher = more signal.
The target of assay [8] is Concanavalin-A (Canavalia ensiformis) (UniProt P02866). Kind of assay: compounds binding concanavalin A lectin – biochemical, small-molecule microarray, Alexa647 label, 635 nm, artefact control for SMM control protein annotation, primary screen (AID 1127).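 Further: z combines 667 nm emission intensity with signal-to-noise across three replicate slides.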 The conditions noted are these: ConA-A647 binding fluorescence, higher = more signal.
Concanavalin-A (Canavalia ensiformis), sequence (P02866 whole entry, looked up): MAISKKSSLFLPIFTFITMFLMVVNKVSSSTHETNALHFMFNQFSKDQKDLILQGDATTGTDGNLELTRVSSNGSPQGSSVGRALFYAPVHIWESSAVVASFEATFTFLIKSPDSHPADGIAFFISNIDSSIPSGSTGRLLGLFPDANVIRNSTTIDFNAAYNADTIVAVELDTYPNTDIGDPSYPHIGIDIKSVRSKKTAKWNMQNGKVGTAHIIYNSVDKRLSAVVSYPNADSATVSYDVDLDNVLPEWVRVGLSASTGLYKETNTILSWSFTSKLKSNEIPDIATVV

Albumin (Bos taurus), sequence (P02769 whole entry, looked up): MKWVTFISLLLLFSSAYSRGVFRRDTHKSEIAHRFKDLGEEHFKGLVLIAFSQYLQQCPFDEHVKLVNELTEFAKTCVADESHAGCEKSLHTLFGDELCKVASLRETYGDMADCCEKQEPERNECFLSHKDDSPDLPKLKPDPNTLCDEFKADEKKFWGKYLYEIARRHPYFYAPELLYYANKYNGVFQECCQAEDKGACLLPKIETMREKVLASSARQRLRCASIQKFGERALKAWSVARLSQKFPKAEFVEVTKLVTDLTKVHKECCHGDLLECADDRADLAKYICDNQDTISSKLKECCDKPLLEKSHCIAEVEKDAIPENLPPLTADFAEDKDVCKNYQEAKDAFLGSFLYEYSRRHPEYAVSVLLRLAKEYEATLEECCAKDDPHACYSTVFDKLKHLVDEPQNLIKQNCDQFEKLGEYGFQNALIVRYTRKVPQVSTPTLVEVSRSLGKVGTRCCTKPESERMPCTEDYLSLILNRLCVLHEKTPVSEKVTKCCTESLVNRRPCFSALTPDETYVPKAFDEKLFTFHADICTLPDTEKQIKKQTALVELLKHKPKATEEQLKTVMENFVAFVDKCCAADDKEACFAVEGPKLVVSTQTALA

As for `CCOC(=O)C=Cc1ccccc1O`, the composite z-score with Albumin (Bos taurus) worked out at 0.725; in [2] it was 0.186; in assay [3] it was 0.0295; in assay [4], 0.188; in assay [5] it was 0.466; in assay [6] it was 0.163. For the same compound, the composite z-score in the assay with Sam68 (KHDRBS1) is 1.01; in assay [7], 0.0871; in [8] it was 0.591. Also, in assay [1], the composite Z-score was -0.116 (inactive).

For `C=CCC(OC(C)=O)[C@@H]1[C@@H](N(Cc2cccc3ccccc23)C(=O)c2ccc(-c3ccccc3)cc2)c2cc(OCCCO)ccc2N1C(=O)c1ccc(-c2ccccc2)cc1` (stereo not given in full), the composite z-score is -0.0811 with Albumin (Bos taurus); -0.0647 in assay [2]; -0.0294 in assay [3]; 0.255 in [4]; 0.384 in [5]; 0.205 in [6]. The composite z-score with Sam68 (KHDRBS1) was -0.225; in [7], -0.046; in [8], -0.441. The composite Z-score in [1] was -0.646 (inactive).

With `O=C1O[C@H](c2ccccc2)[C@H](c2ccccc2)N2[C@H]1[C@@H](C(=O)O)[C@]1(C(=O)Nc3ccc(C#CC4(O)CCCCCC4)cc31)[C@H]2c1ccc(O)cc1`, the composite z-score with Albumin (Bos taurus) is 0.143; in [2], -0.15; in [3], -0.0999; in assay [4], 0.811; in [5], 0.609; in assay [6], 0.0189. The composite z-score turned out to be 0.553 in the assay on Sam68 (KHDRBS1), 0.224 in assay [7] and 0.437 in assay [8]. The composite Z-score in [1] is 0.25 (inactive).

For the compound `COc1ccc([Si](C)(C)[C@H]2[C@H](CCO)O[C@@]3(C(=O)N(Cc4ccccc4)c4ccc(N5C(=O)c6ccccc6Oc6ccccc65)cc43)[C@@H]2C)cc1`, the composite z-score is 0.467 with Albumin (Bos taurus); -0.0984 in [2]; -0.106 in [3]; 0.532 in assay [4]; 1.47 in [5]; 0.62 in assay [6]. The composite z-score worked out at 0.442 with Sam68 (KHDRBS1), 0.214 in assay [7] and 0.823 in [8]. In addition, the composite Z-score in assay [1] was -0.216 (inactive).

As for `C[C@@H]1ON(c2ccc(I)cc2)[C@H](c2ccc(OC(=O)OC(C)(C)C)cc2)[C@H]1C(=O)N1C(=O)OC[C@H]1Cc1ccccc1`, the composite z-score was 0.578 in the assay with Albumin (Bos taurus); -0.0043 in [2]; -0.14 in assay [3]; 0.574 in assay [4]; 0.527 in assay [5]; -0.36 in [6]. Moreover, the composite z-score with Sam68 (KHDRBS1) came out at 1.15; in assay [7], 0.376; in assay [8] it was 1.09. Also, the composite Z-score in assay [1] was 0.0054 (inactive).

On to `COc1cc(CO)cc(I)c1O[C@H]1C=C(C(=O)NCCO)C[C@@H](NCC2CCCCC2)[C@@H]1O`, for which the composite z-score with Albumin (Bos taurus) was 0.0439; in [2] it was 0.107; in [3], -0.104; in [4], 0.681; in assay [5], 1.14; in assay [6], -0.102. Also, the composite z-score in the assay with Sam68 (KHDRBS1) was 0.408; in assay [7], 0.168; in assay [8], 0.324. For the same compound, the composite Z-score in [1] is -0.442 (inactive).

Consider `COC(=O)[C@@]1(Cc2ccccc2CN=[N+]=[N-])N=C(c2ccc(OCCCO)cc2)O[C@H]1c1ccccc1CN=[N+]=[N-]`, for which the composite z-score with Albumin (Bos taurus) is -0.747; in [2], -0.15; in assay [3], -0.101; in [4], 0.885; in assay [5], 1.77; in assay [6], 0.017. The composite z-score in the assay with Sam68 (KHDRBS1) is -0.63; in [7], -1.42; in assay [8] it was 0.114. The composite Z-score in assay [1] is -0.221 (inactive).

Consider `NCCCCCNC(=O)[C@@H]1C[C@@H]2C(=O)N3CCC[C@H]3C(=O)N2[C@@H]1c1ccc(O)cc1`, for which the composite z-score was determined as 0.539 with Albumin (Bos taurus); 0.0496 in assay [2]; 0.0214 in assay [3]; 0.442 in [4]; 1.19 in assay [5]; 0.666 in assay [6]. Also, the composite z-score in the assay on Sam68 (KHDRBS1) was found to be 0.776; in [7], 0.466; in [8] it was 0.893. Also, in assay [1], the composite Z-score is -0.213 (inactive).

As to `[N-]=[N+]=NCc1ccccc1[C@H]1OC(c2ccc(OCCCO)cc2)=N[C@@]1(Cc1ccccc1)C(=O)NCCN1CCOCC1`, the composite z-score with Albumin (Bos taurus) was 0.985; in assay [2], 0.576; in assay [3], -0.0531; in assay [4], 0.696; in [5], 2.61; in [6], 0.961. For the same compound, the composite z-score was 1.3 in the assay with Sam68 (KHDRBS1), 0.104 in assay [7] and 1.12 in assay [8]. Further, the composite Z-score in assay [1] was 0.0851 (inactive).

As to `COc1ccc(C(=O)Nc2cccc(CN3C(=O)[C@@]4(O[C@@H](CC(=O)N(CCO)Cc5ccccc5)[C@H]([Si](C)(C)c5ccc(OC)cc5)[C@H]4C)c4ccccc43)c2)cc1`, the composite z-score was 0.441 with Albumin (Bos taurus); -0.122 in assay [2]; -0.0868 in assay [3]; 0.56 in assay [4]; 1.56 in assay [5]; 0.229 in assay [6]. Further, the composite z-score was 1.19 with Sam68 (KHDRBS1), 0.351 in assay [7] and 0.601 in assay [8]. Also, in assay [1], the composite Z-score is 0.799 (inactive).

As to `COc1ccc([Si](C)(C)[C@@H]2[C@@H](CC(=O)N3Cc4ccccc4C[C@H]3CO)O[C@]3(C(=O)N(Cc4ccc(N5CCC5=O)cc4)c4ccccc43)[C@H]2C)cc1`, the composite z-score with Albumin (Bos taurus) is 0.502; in assay [2], -0.0362; in assay [3], -0.234; in [4] it was 0.337; in [5] it was 1.14; in assay [6] it was 0.421. Moreover, the composite z-score in the assay on Sam68 (KHDRBS1) was 1.24; in assay [7], 1.19; in [8], 1.08. The composite Z-score in assay [1] is -0.0662 (inactive).

Regarding `COCCOC(=O)N1C(=O)[C@@]2(c3ccccc31)[C@H](c1ccc(OCCO)cc1)N1[C@H](c3ccccc3)[C@H](c3ccccc3)OC(=O)[C@H]1[C@@H]2C(=O)N1CCCCCCC1`, the composite z-score with Albumin (Bos taurus) worked out at 0.915; in assay [2], 2.31; in assay [3] it was 1.18; in [4], 1.08; in assay [5], 5.33; in [6] it was 1.22. In addition, the composite z-score amounted to 1.35 in the assay on Sam68 (KHDRBS1), 1.7 in assay [7] and 1.24 in assay [8]. Moreover, the composite Z-score in [1] was 7.84 (inactive).

Regarding `CCOC(=O)C1=C[C@@H](C(C)(C)C)N(S(=O)(=O)c2ccc(C)cc2)[C@H]1c1ccccc1`, the composite z-score with Albumin (Bos taurus) is 0.907; in [2], 0.176; in assay [3] it was -0.0836; in assay [4] it was 0.343; in assay [5], 0.29; in assay [6], 0.931. Also, the figures for the composite z-score (in the assay with Sam68 (KHDRBS1); in assay [7]; in [8]) were 1.31, -0.196 and 0.94, respectively. In assay [1], the composite Z-score is 0.265 (inactive).

Turning to `COCCOC(=O)N1C(=O)[C@@]2(c3cc(C#CCCO)ccc31)[C@H](C(N)=O)[C@H]1C(=O)O[C@H](c3ccccc3)[C@H](c3ccccc3)N1[C@@H]2c1ccc(OCCO)cc1`, the composite z-score with Albumin (Bos taurus) came to 0.489; in assay [2] it was 0.12; in [3], 0.0248; in assay [4], 0.354; in assay [5], 2.21; in [6], 0.667. Moreover, the composite z-score in the assay on Sam68 (KHDRBS1) came out at 1.29; in [7] it was 0.618; in assay [8] it was 1.15. For the same compound, the composite Z-score in assay [1] was 0.206 (inactive).

As to `CCC(CC)C(O)C1C=CC2C(=O)N(c3ccccc3)C(=O)C2N1Nc1ccc([N+](=O)[O-])cc1` (stereo not given), the composite z-score turned out to be 1.01 with Albumin (Bos taurus); 0.443 in assay [2]; 0.125 in assay [3]; 0.573 in assay [4]; 1.72 in assay [5]; 1.35 in [6]. For the same compound, the composite z-score in the assay on Sam68 (KHDRBS1) is 1.3; in assay [7], -0.0998; in assay [8], 1.05. Further, the composite Z-score in assay [1] was 1.13 (inactive).

Consider `COCCOC(=O)N1C(=O)[C@@]2(c3cc(C#CC4(O)CCCCCC4)ccc31)[C@H](c1ccc(OCCO)cc1)N1[C@H](c3ccccc3)[C@H](c3ccccc3)OC(=O)[C@H]1[C@@H]2C(=O)Nc1nc2ccccc2s1`, for which the composite z-score with Albumin (Bos taurus) was 0.729; in assay [2], 0.5; in [3], -0.0009; in [4], 0.161; in assay [5], 0.804; in [6], 0.388. The results for the composite z-score (in the assay on Sam68 (KHDRBS1); in assay [7]; in assay [8]) were 1.3, 0.58 and 1.11, respectively. Further, the composite Z-score in assay [1] was 0.526 (inactive).
